Structures are written as SMILES. Out of some 1,900 compounds screened, about 1,000 (53%) were called active. The set was probably picked from earlier hits. Not all results are given here. Values without a mark were called inactive.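 How the source made its calls: active means mean PP1 inhibition above a set limit taken from the earlier primary screen (cut at about 15% in these data); inactive means the rest.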

For the test, the target named is Serine/threonine-protein phosphatase PP1-alpha catalytic subunit (Homo sapiens) (UniProt P62136). Briefly: PP1 phosphatase inhibitors, confirmation, biochemical, fluorescence, OMFP substrate, triplicate (AID 2358). The note with it: purified PP1alpha, at 6.7 µM, stronger effect = higher value.
Serine/threonine-protein phosphatase PP1-alpha catalytic subunit (Homo sapiens), sequence (P62136 whole entry, looked up): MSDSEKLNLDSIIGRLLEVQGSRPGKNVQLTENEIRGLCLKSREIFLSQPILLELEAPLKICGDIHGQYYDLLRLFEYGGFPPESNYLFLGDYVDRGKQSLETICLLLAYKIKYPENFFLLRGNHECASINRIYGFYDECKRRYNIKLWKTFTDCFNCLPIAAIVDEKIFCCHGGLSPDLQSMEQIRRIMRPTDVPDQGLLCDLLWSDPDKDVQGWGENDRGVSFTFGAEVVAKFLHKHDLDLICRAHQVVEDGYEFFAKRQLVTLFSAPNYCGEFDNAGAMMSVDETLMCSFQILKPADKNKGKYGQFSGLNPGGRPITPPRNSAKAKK
The inhibition is the relative decrease from the control value, in per cent. Regarding `O=C(COC(=O)c1ccc(Oc2ccccc2)cc1)Nc1nnc(-c2ccccc2)o1`, the inhibition is 16.8% (active).

Consider `Oc1ccc(C2Nc3cccc4cccc(c34)N2)cc1`, for which the inhibition is 0.4%.

On to `O=C(Nc1ccc(S(=O)(=O)Nc2nccs2)cc1)c1cc(-c2ccncc2)nc2ccccc12`, for which the inhibition was 12.1%.

Regarding `CCOc1ccc(/C=C/C(=O)OCC(=O)c2ccccc2OC)cc1OC`, the inhibition is 0.75%.

With `Cc1cc(N2C(=O)C(O)=C(C(=O)c3ccc(C)o3)C2c2ccc(OCc3ccccc3)cc2)no1` (stereo not given), the inhibition is 32.6% (active).

With `O=C(Nc1nnc(-c2ccccc2)o1)c1cc(-c2cccs2)nc2ccccc12`, the inhibition was 28.1% (active).

Consider `CC(=O)c1ccc(N2CCN(S(=O)(=O)c3ccc4c(c3)CC(=O)N4C)CC2)cc1`, for which the inhibition is 7.42%.

On to `O=C1C2N=NN(CC(=O)N3N=C(c4cccc5ccccc45)CC3c3ccccc3)C2C(=O)N1c1ccccc1` (stereo not given), for which the inhibition was 24.2% (active).

For the compound `Cc1cc(Nc2ccccc2)n(C(=O)c2ccc(N)cc2)n1`, the inhibition is 2.75%.

On to `COCCCNC(=O)C1CC(=O)N(c2ccc(C)cc2)C1` (stereo not given), for which the inhibition was -1.39%.

`Cc1ccc(NS(=O)(=O)c2ccc(N/N=C/c3ccccc3OCC(=O)O)c([N+](=O)[O-])c2)c(C)c1`: the inhibition is 16% (active).

With `COc1ccc(-c2nn(-c3ccccc3)cc2/C=C\C(=O)Nc2ccc(C(=O)O)cc2)cc1`, the inhibition was 11%.

Consider `CCCCn1c(SCc2ncc(-c3ccccc3)o2)nc2cc(S(N)(=O)=O)ccc21`, for which the inhibition is 11%.

As for `CC1CCCCN1S(=O)(=O)c1ccc(C(=O)Nc2nnc(-c3cccs3)o2)cc1` (stereo not given), the inhibition is 23.2% (active).

Regarding `Cc1cc(N/N=C\c2ccc(Br)cc2)nc(-n2nc(C)cc2C)n1`, the inhibition was 21.7% (active).

In the case of `Cc1nc2c(C(=O)NCc3ccc4c(c3)OCO4)c[nH]n2c(=O)c1Cc1ccccc1F`, the inhibition is 32.2% (active).

In the case of `Cc1ccc2cc(CCNC(=O)c3c(-c4ccccc4Cl)noc3C)c(=O)[nH]c2c1`, the inhibition is -1.41%.

For the compound `COC(=O)Cc1cc(=O)n(-c2nc3ccccc3s2)[nH]1`, the inhibition is 0.62%.

For the compound `Cc1ccc2nc(N3C(=O)C(O)=C(C(=O)c4ccco4)C3c3cccc(O)c3)sc2c1` (stereo not given), the inhibition is 20.8% (active).

With `Cc1ccc(C)c(Cn2nnc3c(=O)[nH]c(C(=O)Nc4ccc(F)cc4)nc32)c1`, the inhibition is 20.8% (active).

Turning to `CN(C(=O)COC(=O)c1cc(-c2ccco2)nc2ccccc12)C1CCS(=O)(=O)C1` (stereo not given), the inhibition was 20.3% (active).

For `CCCCCCCCCCOC(=O)Cn1c(COc2ccc(C)cc2)[n+](C)c2ccccc21`, the inhibition was 12.8%.

In the case of `c1ccc(-c2nccc(-c3ccc(-n4cnc5ccccc54)cc3)n2)nc1`, the inhibition is 65.5% (active).

For `COc1ccc(NC(=O)C2C3CCC(O3)C2C(=O)O)cc1OC` (stereo not given), the inhibition is 18.6% (active).

With `Cc1ccc(-c2cc(C(=O)Nc3nn[nH]n3)c3ccccc3n2)c(C)c1`, the inhibition was 0.22%.

For the compound `CN(C(=O)CN(CCO)CC(=O)N(C)C(C)(C)Cc1ccccc1)C(C)(C)Cc1ccccc1`, the inhibition was -9.33%.

Regarding `O=C1c2cccc(OCC(=O)N3N=C(c4cccs4)CC3c3ccc(F)cc3)c2CCN1Cc1ccccc1` (stereo not given), the inhibition was 13.1%.

Regarding `CCCc1ccc(OCC(=O)NNC(=S)NC(=O)c2ccco2)cc1`, the inhibition was 14.1%.

As for `COc1cc(C2C(C(=O)c3ccc(C)o3)=C(O)C(=O)N2CCc2ccccc2)ccc1O` (stereo not given), the inhibition was 27.1% (active).

`O=C(/C=C/c1ccc(F)cc1)NC(=S)NNC(=O)c1cccnc1`: the inhibition is 14.7%.

Take `O=C(N=C1SC2CS(=O)(=O)CC2N1c1cc(Cl)ccc1Cl)C1CC1` (stereo not given): the inhibition was -1.43%.

Regarding `COc1cccc(/C=N/NC(=O)c2[nH]nc3c2CCc2ccccc2-3)c1O`, the inhibition is 36% (active).

In the case of `Cc1cccc(OCC(O)Cn2c(=N)n(CCN3CCOCC3)c3ccccc32)c1` (stereo not given), the inhibition was -3.3%.

`COCCN(CCOC)S(=O)(=O)c1ccc(C(=O)Nc2nc3c(s2)CCc2ccccc2-3)cc1`: the inhibition was 34.5% (active).

Take `COc1ccc(-c2nn(-c3ccccc3)cc2/C=C2/SC(=S)N(CCCC(=O)O)C2=O)c(C)c1`: the inhibition is 29.4% (active).

As to `O=C(Nc1nc(-c2ccco2)c(-c2ccco2)s1)c1ccco1`, the inhibition is 2.84%.

For the compound `Clc1ccc(-n2nnnc2-c2cnc(-c3ccccn3)nc2-c2cccs2)cc1`, the inhibition was 64.5% (active).

As to `Cc1ccc(S(=O)(=O)N2[C@@H](c3cccc(Cl)c3)C(C(=O)O)=CC[C@H]2c2ccc(Cl)c(Cl)c2)cc1`, the inhibition is 18.2% (active).

As to `C#CCOCCOCCOCCNc1nc(N2CCN(C(=O)CCCCCCCCCCNC(=O)[C@H](CCCCN)n3cc(C)nn3)CC2)nc(N2CCN(C(=O)CCCCCCCCCCNC(=O)[C@H](CO)n3cc(CCCSC)nn3)CC2)n1`, the inhibition was 41.8% (active).

With `CCCCCCCCCCOC(=O)Cn1c(COc2cccc(OC)c2)[n+](C)c2ccccc21`, the inhibition is 8.62%.

Consider `CC(C)(C)Nc1nc(-c2ccccn2)nc2ccccc12`, for which the inhibition was 7.11%.

Regarding `Cc1ccc(-c2nn(-c3ccccc3)cc2/C=C2\SC(=S)N(CCCCCC(=O)O)C2=O)o1`, the inhibition is 19.6% (active).

As for `O=C(N/N=C/c1cc([N+](=O)[O-])ccc1O)/C(=C\c1cccs1)NC(=O)c1ccccc1`, the inhibition is 30.9% (active).

As for `OCCNc1nc(Nc2ccc(Cl)c(Cl)c2)nc2ccccc12`, the inhibition is -0.84%.

As to `COc1ccc(C2C(C(C)=O)=C(O)C(=O)N2CCc2c[nH]c3ccccc23)cc1` (stereo not given), the inhibition was 11.8%.

Regarding `CS(=O)(=O)c1ccc2c(c1)SC1=NC(=O)/C(=C/c3ccco3)C(=N)N12`, the inhibition was 7.76%.

In the case of `Cc1cc(-c2csc(N)n2)c(C)n1-c1ccccc1`, the inhibition is 10.2%.

Turning to `Cc1ccc(N2C(=O)C3N=NN(CC(=O)N4N=C(c5cccc6ccccc56)CC4c4ccccc4)C3C2=O)cc1` (stereo not given), the inhibition was 12.9%.

Take `NC(N)=N/N=C/c1ccc(OCc2ccc(Cl)cc2Cl)cc1`: the inhibition is 17.3% (active).

As for `Cc1ccccc1S(=O)(=O)N1[C@@H](c2cccc(Cl)c2)C(C(=O)O)=CC[C@H]1c1ccc(Cl)cc1`, the inhibition was 15.6% (active).

With `C/C(CC(O)(/C=N/O)c1ccccc1)=N\O` (stereo not given), the inhibition is -3.06%.

With `Cc1nc(/N=C(\N)NC(=O)NC2CCCCC2)nc2ccccc12`, the inhibition is 26.9% (active).

Take `Cc1ccc(OCC(=O)Nc2ccc(-c3nnc(-c4ccco4)o3)cc2)cc1`: the inhibition is 25.6% (active).

As to `COc1ccccc1/C=N\Nc1cc(C)nc(-n2nc(C)cc2C)n1`, the inhibition was 44.3% (active).

On to `C#CCOCCOCCOCCNc1nc(N2CCN(C(=O)CCCCCCCCCCNC(=O)[C@H]([C@@H](C)CC)n3cc(CCCCN=C(N)N)nn3)CC2)nc(N2CCN(C(=O)CCCCCCCCCCNC(=O)[C@H](CO)n3cc(CCCSC)nn3)CC2)n1`, for which the inhibition was 42.5% (active).

For the origin of these results see PubChem BioAssay AID2358 (The Scripps Research Institute Molecular Screening Center, 2010).
